Experimental data: the supplement of paper PMC7057948, “A genome-wide approach for identification and characterisation of metabolite-inducible systems” (Nature Communications, 2020)

Key:
Assay in all cases: relative induction of RFP reporter vs primary effector (background-corrected); higher = stronger activation of the biosensor
Details in all cases: inducer concentration 5 mM; 6 h; Cupriavidus necator H16; minimal medium + 0.4% gluconate
[1] = system: AcoR/P_H16_RS19445 acetoin biosensor (pEH052)
Experimental: (§1)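 C. necator H16 strains, each carrying one of 21 transcription factor/inducible promoter–mRFP biosensor plasmids, were grown in minimal medium in 96-well plates (robotic platform). Each was exposed to 46 structurally or metabolically related compounds at 5 mM at 30 °C. OD-normalised RFP fluorescence was read 6 h later and expressed as relative induction (%) = 100 × (FL compound − FL uninduced)/(FL primary inducer − FL uninduced); mean of n=4.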

[2] = system: AraC/P_araBAD L-arabinose biosensor (pEH176)
Experimental: as §1

[3] = system: BenM/P_H16_RS09790 benzoate biosensor (pEH148)
Experimental: as §1

[4] = system: FdsR/P_H16_RS03165 formate biosensor (pEH134)
Experimental: as §1

[5] = system: GabR/P_H16_RS23655 GABA biosensor (pEH256)
Experimental: as §1

[6] = system: HpdR/P_H16_RS18295 3-hydroxypropanoate biosensor (pEH010)
Experimental: as §1

[7] = system: KynR/P_H16_RS14030 L-kynurenine biosensor (pEH136)
Experimental: as §1

[8] = system: NahR/P_H16_RS08125 salicylate biosensor (pEH042)
Experimental: as §1

[9] = system: OapR/P_H16_RS01330 beta-alanine biosensor (pEH147)
Experimental: as §1

[10] = system: PcaQ/P_H16_RS30145 3,4-dihydroxybenzoate biosensor (pEH161)
Experimental: as §1

[11] = system: PhgR/P_H16_RS05530 phenylglyoxylate biosensor (pEH155)
Experimental: as §1

[12] = system: PhhR/P_H16_RS18365 L-phenylalanine biosensor (pEH137)
Experimental: as §1

[13] = system: SauR/P_H16_RS13695 sulfonatoacetate biosensor (pEH157)
Experimental: as §1

[14] = system: TtdR/P_H16_RS10665 tartrate biosensor (pEH083)
Experimental: as §1

[15] = system: XdhR/P_H16_RS05055 xanthine biosensor (pEH154)
Experimental: as §1

[16] = system: heterologous inducible system pEH002 (rhamnose/acrylate/cumate/itaconate set)
Experimental: as §1

[17] = system: heterologous inducible system pEH020 (rhamnose/acrylate/cumate/itaconate set)
Experimental: as §1

[18] = system: heterologous inducible system pEH040 (rhamnose/acrylate/cumate/itaconate set)
Experimental: as §1

[19] = system: heterologous inducible system pEH086 (rhamnose/acrylate/cumate/itaconate set)
Experimental: as §1

[20] = system: BadR/P_H16_RS27200 cyclohexanecarboxylate biosensor (pEH159)
Experimental: as §1
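Also: RFP excited at 585 nm with emission read at 620 nm, culture medium blanks subtracted from fluorescence and absorbance prior to normalisation.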

Compound | relative induction of RFP reporter [1] [%] | relative induction of RFP reporter [2] [%] | relative induction of RFP reporter [3] [%] | relative induction of RFP reporter [4] [%] | relative induction of RFP reporter [5] [%] | relative induction of RFP reporter [6] [%] | relative induction of RFP reporter [7] [%] | relative induction of RFP reporter [8] [%] | relative induction of RFP reporter [9] [%] | relative induction of RFP reporter [10] [%] | relative induction of RFP reporter [11] [%] | relative induction of RFP reporter [12] [%] | relative induction of RFP reporter [13] [%] | relative induction of RFP reporter [14] [%] | relative induction of RFP reporter [15] [%] | relative induction of RFP reporter [16] [%] | relative induction of RFP reporter [17] [%] | relative induction of RFP reporter [18] [%] | relative induction of RFP reporter [19] [%] | relative induction of RFP reporter [20] [%]
C[C@@H](O)C(=O)O [D-lactate] | -2.25 | -0.0311 | -0.0413 | -1.67 | -2.02 | -0.134 | 0.0968 | -0.00031 | -0.533 | -0.113 | -0.587 | -0.462 | 0.0141 | 0.347 | -0.947 | 0.0109 | -0.802 | -1.93 | 0.366 | –
NCCc1ccc(O)c(O)c1 [dopamine] | 0.498 | -0.00264 | 0.0224 | 2.79 | 0.204 | 0.166 | 0.568 | 0.0188 | 0.108 | 0.356 | 0.249 | 0.138 | 0.18 | 1.41 | 0.0292 | 0.0361 | 0.433 | 1.22 | 0.396 | 1.95
O=c1cc[nH]c(=O)[nH]1 [uracil] | -0.264 | -0.0292 | -0.0102 | 2.09 | 0.468 | 0.292 | 1.02 | 0.0235 | 0.971 | -0.0843 | -0.376 | 0.347 | -0.0169 | -0.0341 | 0.952 | 0.0212 | 0.742 | -0.00512 | 0.875 | –
O=C(O)c1ccc(O)cc1 [4-hydroxybenzoate] | 0.234 | -0.0125 | -0.00462 | 1.94 | -0.622 | 0.357 | -0.184 | 0.159 | -0.798 | 212 | -0.153 | -0.483 | -0.0101 | 0.895 | -0.191 | 0.0183 | -0.27 | -0.0264 | 0.318 | –
Cn1c(=O)c2c(ncn2C)n(C)c1=O [caffeine] | 3.23 | 0.0778 | 0.0418 | 5.81 | -0.00438 | 0.0271 | 1.64 | 0.0392 | 0.545 | 0.0177 | -0.541 | 1.57 | 0.0139 | 0.808 | 0.33 | 0.0111 | -0.176 | 1.6 | 0.797 | –
NCC(N)C(=O)O (configuration not stated) [2,3-diaminopropanoate] | 0.396 | 0.013 | 0.0534 | -1.38 | -1.16 | 0.349 | -0.43 | 0.0162 | 0.656 | -0.0605 | -0.221 | 0.0532 | -0.0132 | -0.586 | -0.1 | 0.0204 | -0.419 | 2.94 | 0.484 | –
NCC(O)C(=O)O (configuration not stated) [3-amino-2-hydroxypropanoate] | -0.589 | 0.017 | -0.00343 | -6.17 | -1.08 | -0.132 | -0.0139 | 0.0227 | 33.2 | -0.0272 | -0.304 | -0.491 | 0.0914 | 0.315 | -0.317 | 0.0153 | -1.25 | 0.821 | 0.238 | –
O=C(O)C1CCCC1 [cyclopentane-1-carboxylate] | 9.44 | 0.014 | 0.298 | -2.26 | -1.83 | -0.057 | 0.335 | -0.00226 | 3.18 | -0.184 | -0.24 | -0.439 | 0.584 | 1.99 | 0.428 | -0.0145 | 0.409 | 7.83 | 0.259 | –
O=C(O)/C=C/C(=O)O [fumarate] | -1.09 | 0.0135 | 0.214 | 12.2 | -0.753 | 0.112 | -0.13 | -0.00283 | 0.456 | 0.0475 | -0.207 | 0.00492 | 0.00629 | 0.78 | 0.739 | 0.00534 | -0.346 | -1.36 | 0.533 | –
CC(=O)CCC(=O)O [levulinic acid] | -2.12 | 0.00636 | -0.0388 | -11.8 | -2.89 | -0.37 | -0.594 | -0.0149 | -1.91 | -0.265 | -0.187 | -0.623 | -0.0306 | 1.16 | -0.941 | 0.0157 | -1.82 | -1.61 | -0.139 | –
NC(=O)CC[C@H](N)C(=O)O [L-glutamine] | -1.76 | -0.022 | -0.0444 | 4.9 | -2.05 | -0.13 | -0.513 | 0.00325 | -0.494 | -0.146 | -0.333 | -0.432 | 0.0183 | 0.541 | -0.666 | 0.00684 | -0.587 | -2.02 | 0.168 | –
O=C(O)c1c(O)cccc1O [2,6-dihydroxybenzoate] | 2.22 | 0.019 | 0.0383 | -4.96 | 1.87 | 0.277 | 0.406 | 8.29 | 0.369 | 0.0449 | -0.403 | 0.0318 | 0.0103 | -0.411 | 0.89 | 0.00673 | 2.01 | 0.428 | 0.26 | –
C[C@H](O)C(=O)O [L-lactate] | 29 | -0.0302 | -0.0365 | 1.58 | -1.56 | 0.0155 | -0.0815 | 0.00963 | -0.633 | -0.0469 | -0.429 | -0.296 | -0.0258 | 0.33 | -0.526 | 0.0108 | -1.63 | -1.88 | -0.0751 | –
O=C(O)c1cc(=O)c2ccccc2[nH]1 [kynurenate] | -1.75 | -0.028 | -0.0535 | -9.16 | -2.49 | -0.379 | 0.25 | 0.0049 | -1.34 | 0.113 | -0.313 | -0.383 | 0.00396 | -0.284 | -0.96 | 0.00297 | -2.26 | -1.57 | -0.378 | -0.549
O=C(O)CCC(=O)O [succinate] | -1.14 | -0.00365 | -0.0349 | 6.43 | -0.306 | -0.187 | 0.402 | 0.0287 | -0.209 | -0.0829 | -0.471 | 0.239 | -0.0135 | 0.784 | 0.357 | 0.0102 | -1.2 | -1.6 | 0.338 | –
